Measured values as given in PubChem BioAssay.
Inconclusive results are not listed. For some assays here: Potency and affinity values are given separately. Calls of active or inactive are those of the source. Unless noted, how the calls were made is not given here.

Experiments:
[1] = molecular target: ATP-dependent translocase ABCB1 (Homo sapiens) (UniProt P08183); experiment: MDR1 (ABCB1) efflux transporter inhibition, cell-based (AID 377; in the data active means fluorescence slope change above about 50%); conditions: MDR1-expressing cells, fluorescent substrate accumulation slope; stronger effect = higher value; concentration not given here
[2] = polyglutamine-triggered caspase-3 activation inhibitors, cell-based (AID 1583); conditions: polyglutamine-induced caspase-3 activation, cell assay; stronger effect = higher value;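 tested at 10 µM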
[3] = suppressors of polyQ aggregation in yeast, 75Q-TubU reporter (AID 1593); conditions: Yeast 75Q polyglutamine aggregation reporter
[4] = rescue of polyQ-huntingtin neuronal dysfunction in worms, whole organism, C. elegans mechanosensory neurons, N-terminal huntingtin (AID 1599); conditions: touch response, stronger effect = higher value
[5] = inhibitors of mitochondrial cytochrome c release, biochemical, purified mitochondria (AID 1603); conditions: stronger effect = lower value;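 further: mouse liver mitochondria challenged with calcium chloride; signal normalized to the plate average as 100%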
[6] = inhibitors of polyQ protein aggregation (AID 1604); conditions: polyglutamine-induced protein aggregation inhibition assay; stronger effect = higher value; tested at 2.5 µM
[7] = enhancers of glutamate uptake in motor neurons, MN-1 cell line (AID 1612); conditions: MN-1 motor neuron cells, stronger effect = higher value;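 further: tested at 1 µM final; 0% = mean of DMSO vehicle wells on each plate; positive means more glutamate uptake than control and negative means less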
[8] = suppressors of polyglutamine aggregation in yeast, 75Q-TubH (AID 1616); conditions: S. cerevisiae 75Q-TubH polyglutamine aggregation suppression; stronger effect = higher value
[9] = circadian clock period modulators, cell-based, LOPAC library, luminescence reporter (AID 2774); conditions: circadian reporter cells, at 7 µM, actives lie on both sides;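 further: values are relative to mean of DMSO wells on each plate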
[10] = hESC survival regulators, cell-based (AID 493140); conditions: human embryonic stem cell survival screen; stronger effect = higher value;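 further: cells exposed to compounds for four days before counting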

Sequence of ATP-dependent translocase ABCB1 (Homo sapiens) (P08183 whole entry, looked up): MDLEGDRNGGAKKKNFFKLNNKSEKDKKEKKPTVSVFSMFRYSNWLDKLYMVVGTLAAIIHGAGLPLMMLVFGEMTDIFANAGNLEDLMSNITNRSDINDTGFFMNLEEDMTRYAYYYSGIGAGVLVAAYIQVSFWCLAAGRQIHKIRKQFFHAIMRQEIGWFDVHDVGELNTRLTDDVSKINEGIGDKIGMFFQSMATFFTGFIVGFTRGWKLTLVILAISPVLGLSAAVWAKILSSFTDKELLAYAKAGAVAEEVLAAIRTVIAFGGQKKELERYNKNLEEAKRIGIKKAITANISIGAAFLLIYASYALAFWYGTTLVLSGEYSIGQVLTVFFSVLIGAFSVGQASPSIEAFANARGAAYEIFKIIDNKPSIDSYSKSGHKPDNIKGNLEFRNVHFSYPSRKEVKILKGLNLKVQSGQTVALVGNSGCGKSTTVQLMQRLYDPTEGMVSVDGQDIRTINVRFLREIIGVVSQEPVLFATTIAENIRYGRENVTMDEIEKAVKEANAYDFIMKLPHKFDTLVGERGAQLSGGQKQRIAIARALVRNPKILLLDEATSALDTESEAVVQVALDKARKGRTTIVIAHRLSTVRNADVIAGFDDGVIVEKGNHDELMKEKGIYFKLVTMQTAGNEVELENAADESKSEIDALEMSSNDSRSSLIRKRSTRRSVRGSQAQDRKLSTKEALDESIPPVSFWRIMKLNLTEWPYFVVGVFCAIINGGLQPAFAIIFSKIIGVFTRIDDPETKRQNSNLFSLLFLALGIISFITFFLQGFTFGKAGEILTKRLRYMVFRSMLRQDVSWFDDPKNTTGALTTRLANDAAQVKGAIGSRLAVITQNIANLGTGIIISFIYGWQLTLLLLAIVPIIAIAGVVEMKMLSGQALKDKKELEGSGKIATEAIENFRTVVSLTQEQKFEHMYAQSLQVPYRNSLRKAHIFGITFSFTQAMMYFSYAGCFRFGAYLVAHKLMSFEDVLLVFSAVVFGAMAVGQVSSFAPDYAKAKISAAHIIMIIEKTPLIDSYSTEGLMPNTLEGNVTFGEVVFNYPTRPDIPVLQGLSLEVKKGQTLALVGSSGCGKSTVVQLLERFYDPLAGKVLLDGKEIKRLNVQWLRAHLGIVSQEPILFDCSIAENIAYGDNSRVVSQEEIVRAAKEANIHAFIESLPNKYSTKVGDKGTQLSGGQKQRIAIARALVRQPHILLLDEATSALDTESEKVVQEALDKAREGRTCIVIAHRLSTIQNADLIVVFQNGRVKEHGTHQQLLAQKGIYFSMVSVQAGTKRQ

Structure (SMILES): Clc1ccc(C(c2ccccc2Cl)C(Cl)Cl)cc1 (stereo unspecified)
- fluorescence slope change [1]: 7.7% (inactive)
- inhibition [2]: 21%
- score [3]: -3.35
- rescue above control [4]: 0
- cytochrome c release ratio [5]: 3.7
- inhibition of aggregation [6]: 72.2%
- glutamate uptake change [7]: -9.79%
- aggregation suppression score [8]: -1.87
- period change [9]: -0.13 h (inactive)

Structure (SMILES): COC(=O)[C@H]1[C@H]2C[C@@H]3c4[nH]c5cc(OC)ccc5c4CCN3C[C@H]2C[C@@H](OC(=O)c2cc(OC)c(OC)c(OC)c2)[C@@H]1OC
- fluorescence slope change [1]: 51.8% (active)
- inhibition [2]: -42.7%
- score [3]: 1.16
- rescue above control [4]: -12.7
- cytochrome c release ratio [5]: 1.46
- inhibition of aggregation [6]: 63.2%
- glutamate uptake change [7]: 4.63%
- aggregation suppression score [8]: 1.07
- period change [9]: 0.165 h (inactive)
- survival [10]: 6.17 (inactive)

Structure (SMILES): CCC(=O)O[C@H]1[C@H](O[C@@H]2[C@@H](C)[C@H](O[C@H]3C[C@@](C)(OC)[C@@H](O)[C@H](C)O3)[C@@H](C)C(=O)O[C@H](CC)[C@@](C)(O)[C@H](O)[C@@H](C)C(=O)[C@H](C)C[C@@]2(C)O)O[C@H](C)C[C@@H]1N(C)C
- inhibition [2]: -0.34%
- score [3]: -0.96
- rescue above control [4]: 11.4
- cytochrome c release ratio [5]: 1.02
- inhibition of aggregation [6]: 87.3%
- glutamate uptake change [7]: -11.5%
- aggregation suppression score [8]: -0.59

Structure (SMILES): Clc1ccccc1C(c1ccccc1)(c1ccccc1)n1ccnc1
- fluorescence slope change [1]: 67.9% (active)
- inhibition [2]: 60.7%
- score [3]: 0.26
- rescue above control [4]: -7
- cytochrome c release ratio [5]: 4.6
- inhibition of aggregation [6]: 41.7%
- glutamate uptake change [7]: -22.9%
- aggregation suppression score [8]: 0.0931
- period change [9]: 0.01 h (inactive)
- survival [10]: 29.8 (inactive)

Structure (SMILES): CC(Cc1cccc(C(F)(F)F)c1)NCCOC(=O)c1ccccc1 (stereo unspecified)
- fluorescence slope change [1]: 69.3% (active)
- inhibition [2]: 15%
- score [3]: 1.42
- rescue above control [4]: 0
- cytochrome c release ratio [5]: 1.02
- inhibition of aggregation [6]: 40.9%
- glutamate uptake change [7]: 15.6%
- aggregation suppression score [8]: 1.08
- survival [10]: 2.5 (inactive)

Structure (SMILES): CCCCOc1ccc(C(=O)CCN2CCCCC2)cc1
- inhibition [2]: -5.19%
- score [3]: 1.14
- rescue above control [4]: 14.1
- cytochrome c release ratio [5]: 0.48
- inhibition of aggregation [6]: 80.3%
- glutamate uptake change [7]: 1.68%
- aggregation suppression score [8]: 1.27
- survival [10]: 4.92 (inactive)

Structure (SMILES): CN1CCC(=C2c3ccccc3C=Cc3ccccc32)CC1
- fluorescence slope change [1]: 178% (active)
- period change [9]: 0.015 h (inactive)
- survival [10]: 13.7 (inactive)

Structure (SMILES): CC(=O)O[C@]1(C(C)=O)CC[C@H]2[C@@H]3C=C(Cl)C4=CC(=O)[C@@H]5C[C@@H]5[C@]4(C)[C@H]3CC[C@@]21C
- period change [9]: 0.03 h (inactive)

Structure (SMILES): Cc1cn[nH]c1
- period change [9]: 0.23 h (inactive)

Structure (SMILES): COC(=O)Nc1nc2ccc(C(=O)c3cccs3)cc2[nH]1
- fluorescence slope change [1]: 103% (active)
- period change [9]: -0.58 h (inactive)
- survival [10]: 1.17 (inactive)

Structure (SMILES): Nc1nc2c(ncn2COC(CO)CO)c(=O)[nH]1
- period change [9]: -0.27 h (inactive)
- survival [10]: 3.83 (inactive)

Structure (SMILES): O=C(c1ccc(F)cc1)C1CCN(CCn2c(=O)[nH]c3ccccc3c2=O)CC1
- fluorescence slope change [1]: -1% (inactive)
- period change [9]: 0 h (inactive)
- survival [10]: 12.7 (inactive)

Structure (SMILES): CC(C(=O)O)c1ccc(CC2CCCC2=O)cc1 (stereo unspecified)
- period change [9]: -0.055 h (inactive)

Structure (SMILES): CCN1CCC[C@H]1CNC(=O)c1cc(S(N)(=O)=O)ccc1OC
- period change [9]: -0.035 h (inactive)

Structure (SMILES): Cc1scc2c1N(C(=O)CN1CCN(C)CC1)c1ccccc1NC2=O
- fluorescence slope change [1]: 65.1% (active)
- period change [9]: 0.165 h (inactive)
- survival [10]: 11.3 (inactive)

Structure (SMILES): C=CC(N)CCC(=O)O (stereo unspecified)
- fluorescence slope change [1]: 52.2% (active)
- period change [9]: 0.105 h (inactive)
- survival [10]: 14.4 (inactive)

Structure (SMILES): NC(=O)OCC(COC(N)=O)c1ccccc1
- period change [9]: -0.105 h (inactive)

Structure (SMILES): NCCS
- period change [9]: 0.02 h (inactive)

Structure (SMILES): CN1CCN(C2=Nc3ccccc3Oc3ccc(Cl)cc32)CC1
- fluorescence slope change [1]: 163% (active)
- period change [9]: -0.045 h (inactive)
- survival [10]: 12 (inactive)

Structure (SMILES): O=C1CCc2cc(OCCCCc3nnnn3C3CCCCC3)ccc2N1
- period change [9]: 0.02 h (inactive)

Structure (SMILES): O=C1N(c2ccccc2)c2ccccc2C1(Cc1ccncc1)Cc1ccncc1
- period change [9]: 0.25 h (inactive)

Structure (SMILES): CCOC(=O)C1=C(C)NC(C)=C(C(=O)OC)C1c1cccc(Cl)c1Cl (stereo unspecified)
- fluorescence slope change [1]: 28.6% (inactive)
- period change [9]: -0.06 h (inactive)
- survival [10]: 15.7 (inactive)

Structure (SMILES): COc1cc2nc(N3CCN(C(=O)C4COc5ccccc5O4)CC3)nc(N)c2cc1OC (stereo unspecified)
- fluorescence slope change [1]: 75.1% (active)
- period change [9]: 0.11 h (inactive)
- survival [10]: 4.33 (inactive)

Structure (SMILES): COC(=O)[C@@H]1[C@H]2C[C@H]3c4[nH]c5ccccc5c4CCN3C[C@@H]2CC[C@@H]1O
- fluorescence slope change [1]: 52.6% (active)
- period change [9]: 0.095 h (inactive)
- survival [10]: 8.25 (inactive)

Structure (SMILES): C[n+]1cc2c3c(ccc2c2ccc4cc5c(cc4c21)OCO5)OCO3
- period change [9]: -0.18 h (inactive)
- survival [10]: 1.33 (inactive)

Structure (SMILES): C[C@]12C[C@H](O)[C@H]3[C@@H](CCC4=CC(=O)CC[C@@]43C)[C@@H]1CC[C@@H]2C(=O)CO
- period change [9]: -0.34 h (inactive)
- survival [10]: 6.08 (inactive)

Structure (SMILES): CN(C)CC[C@@H](c1ccc(Br)cc1)c1ccccn1
- period change [9]: -0.05 h (inactive)

Structure (SMILES): COc1ccc(C2CNC(=O)C2)cc1OC1CCCC1 (stereo unspecified)
- period change [9]: -0.065 h (inactive)
- survival [10]: 3.92 (inactive)

Structure (SMILES): CC(C)NCC(O)COc1ccc(CCOCC2CC2)cc1 (stereo unspecified)
- fluorescence slope change [1]: 1% (inactive)
- period change [9]: 0.03 h (inactive)
- survival [10]: 8.33 (inactive)

Structure (SMILES): CNCC(O)c1ccc(O)c(O)c1 (stereo unspecified)
- period change [9]: -0.055 h (inactive)
